Bioassay records from PubChem BioAssay.
Cycloheximide cs = counter-screen for Shiga toxin inhibitors: cycloheximide protein synthesis inhibition | cell reporter, cycloheximide protein synthesis inhibition counterscreen | max response, % | 12% of 300,000 active | AID 2314; in the data active means max response mostly above about 13%, no sharp cut-off; inactive means mostly below about 14%; further: read at 38.3 µM for the half of the compounds with a filed dose; 0% is about no effect
HCV inhibitor = inhibitors of hepatitis C virus infection; Huh7.5.1 HCVcc-Cre infection, luciferase reporter, 44 h; Potency, µM (highest dose often 41.8 µM), without a hit: top-dose activity change, negative = inhibition, hits mostly inhibitors; 3.4% of 340,000 active; active means well fitted inhibition curve with a large enough effect; inconclusive means small, poorly fitted or top-dose-only effect, or another doubt; inactive means no such curve, though single readings can be large or run the other way; further: potency means the concentration at half of the fitted maximal effect; on the % scale 0 is the no-effect control and ±100 the full control effect
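Cells seeded at 1,000/well and cultured 4 h, then compounds added followed by HCVcc-Cre virus (~0.5 moi). After 44 h further culture, luciferase substrate was added, plates held 15 min at room temperature, and luminescence read for 15 sec.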
Shiga inhibitor = inhibitors of Shiga toxin in Vero cells. Vero cells, Shiga toxin protein synthesis inhibition reporter. inhibition, % at 38.7 µM. 9.2% of 290,000 active; in the data active means inhibition mostly above about 28%, no sharp cut-off; inactive means mostly below about 43%; further: 0% is about no effect
LASV entry inh = Lassa virus entry inhibition; Lassa virus pseudotype entry inhibition, cell reporter; Potency, µM (titrated, usually from 37.9 µM), for inactives: at the top dose activity change, negative = inhibition, usual class: inhibitors; 1.2% of 300,000 active; AID 540256; calls by dose curve; tested in HEK293 cells; further: potency means the concentration at half of the fitted maximal effect; on the % scale 0 is the no-effect control and ±100 the full control effect; nearly all actives have a fitted effect of over 50% in size
FMDV antiviral = blocks foot and mouth disease virus; Potency, µM (titrated, usually from 57.9 µM), without a hit: at the top dose activity change, negative = inhibition, hits mostly inhibitors; FMDV antiviral cell-based qHTS; 1.2% of 410,000 active; calls by dose curve; tested in HEK293T cells; further: read-out not given here; potency means the concentration at half of the fitted maximal effect; on the % scale 0 is the no-effect control and ±100 the full control effect; nearly all actives have a fitted effect of over 45% in size
Marburg entry inh = inhibitors of Marburg virus binding or cell entry. Marburg virus pseudotyped entry inhibition, cell reporter. Potency, µM (top dose mostly 37.8 µM), for inactives: at the top dose activity change, negative = inhibition, most hits filed as inhibitors. 1.8% of 300,000 active; calls by dose curve; tested in HEK293 cells; further: potency means the concentration at half of the fitted maximal effect; on the % scale 0 is the no-effect control and ±100 the full control effect
* marks the source's active call; other numbers are inactive results; ? = inconclusive; nt = not tested or not shown; [ ] = remark or other dose. A selection: hits, their analogues and other compounds. The true share with any hit is near 13%.

SMILES	Cycloheximide cs	HCV inhibitor	Shiga inhibitor	LASV entry inh	FMDV antiviral	Marburg entry inh
O=C(/C=C/c1ccc(F)cc1)NC(=S)N1CCN(c2ccccn2)CC1	43*	8%	98*	10%[46.1 µM]	20%	?
CCOc1ccc(-c2nc(-c3cccs3)c(CC(=O)O)s2)cc1OC	24*	8%	48	?	57%	12%[46.1 µM]
Cc1ccc(NC(=O)c2ccc(F)cc2F)cc1	nt	1%	nt	nt	31%	nt
COc1ccccc1/C=C/C(=O)c1c2c(c(C)[nH]c1=O)CCCC2	9	nt	23	-46%[14.3 µM]	?	21µM*
CN1C(=O)/C(=C/c2ccccc2F)Sc2ccc(C(=O)NCC3CCCO3)cc21 (stereo unspecified)	8	-13%	-7	nt	-25%	nt
CN1CCN(CCCNC(=O)c2ccc3nc(Cc4ccccc4)oc3c2)CC1	nt	nt	nt	7%[46.1 µM]	0%	nt
Cc1c(Cl)c([N+](=O)[O-])nn1CC(=O)N1CCCc2ccccc21	25*	-16%	-2	14%	17%	7%
CCOC(=O)NCC(C#CCN(CC)CC)N(CC)CC (stereo unspecified)	3	12%	-8	-9%	10%	6%[46.1 µM]
CCOC(=O)Cn1c(=O)c(-c2ccccc2N)nc2ccccc21	25*	19%	-4	nt	-9%	nt
COCC1CCN(C(=O)C2CCC(=O)N(C3CCCC3)C2)CC1 (stereo unspecified)	15*	9%	49	nt	11%	nt
O=C(CCN1CCN(C(c2ccccc2)c2ccccc2)CC1)N/N=C/c1ccc(O)cc1	-4	?	-4	?	-22%	?
CCOC(=O)c1cnc(-n2nc(C)cc2C)nc1NNc1cc(-c2ccccc2)nc(C)n1	-3	-23%	-5	-1%	nt	-7%
CCOC(=O)C1C(=O)C=C(c2ccc(Br)cc2)CC1c1ccco1 (stereo unspecified)	2	-19%	14	15µM*	?	?
C=CCn1c(SCN2C(=O)c3ccccc3C2=O)nc2ccc(Cl)cc2c1=O	-4	-6%	-9	3%	16µM*	2%
O=C1NC(=O)C(=Cc2ccc(Oc3ccc([N+](=O)[O-])cc3)cc2)C(=O)N1	1	-3%	24	3%	-22%	-22%
COc1ccc(NS(=O)(=O)c2cccc(C(=O)NCc3ccccc3CN3CCCC3)c2)cc1	nt	11µM*	nt	nt	-4%	nt
O=C(N/N=C/c1ccc(F)cc1)c1cccc(NC(=O)c2ccccc2Cl)c1	20*	?	36*	1%[46.1 µM]	6%	?
O=C(COC(=O)c1ccccn1)NCc1ccccc1Cl	1	30%	9	2%	-6%	14%
Cn1nccc1C(=O)N1CCN(c2cccc(Cl)c2)CC1	-2	5%	1	nt	0%	nt
CCOCCCN(Cc1ccco1)C(=O)c1cc2c(s1)-c1c(C)cccc1OC2	nt	nt	nt	nt	17%	-12%[46.1 µM]
O=C(NCC(=O)N1CCOCC1)c1ccc(Cl)cc1	18*	17%	35	nt	-1%	nt
C/C(=N\NS(=O)(=O)c1ccc([N+](=O)[O-])cc1)c1ccc(NC(=O)c2ccco2)cc1	25*	?	78	nt	165%	3%[46.1 µM]
O=[N+]([O-])c1ccc(N2CCCCC2)s1	18*	-9%	-5	18%[46.1 µM]	6%	15%[46.1 µM]
Cc1ccc(N(C(=O)CNC(=O)c2ccco2)C(C(=O)NC2CCCCC2)c2cccnc2)cc1C (stereo unspecified)	-5	18%	-2	-7%	-7%	-7%[46.1 µM]
CN1C(=O)[C@H]2[C@@H](C3CC3)N3C(=O)CN(CC4CC4)C(=O)[C@@]3(C)[C@H]2C1=O	-4	6%	-4	nt	0%	nt
SMILES	Cycloheximide cs	HCV inhibitor	Shiga inhibitor	LASV entry inh	FMDV antiviral	Marburg entry inh
COc1cccc(C(=O)c2ccccc2C(=O)O)c1	nt	nt	nt	nt	-8%	nt
CC1CCN(S(=O)(=O)c2cn(CC(=O)N3CCN(c4cccc(C(F)(F)F)c4)CC3)cn2)CC1	-8	11µM*	-4	nt	?	nt
Cc1ccccc1CN(c1ccc(C(N)=O)cc1)S(C)(=O)=O	-7	24%	-17	12%	15%	6%
COc1ccc(C(NC(C)=O)c2cc(Cl)c3cccnc3c2O)cc1 (stereo unspecified)	-5	10µM*	nt	nt	-18%	nt
Cc1nc2ccccc2nc1OCC(=O)Nc1ccc2ccccc2c1	-4	?	-15	3%	-11%	-7%
CC(=O)O/N=C/c1c(N2CCOCC2)n(C)c2ccccc12	0	?	-3	?	-13%	?
